Tau fibril FP = blocks human tau fibril formation measured by polarization | AID 1468 | P10636 | Potency, µM (top dose mostly 57.7 µM), for the others: top-dose activity, negative = inhibition, actives largely listed as inhibitors | K18 P301L tau heparin fibrillization, Alexa594 FP, 6 h | 0.39% of 280,000 active; further: potency means the concentration at half of the fitted maximal effect; nearly all actives have a fitted effect of over 55% in size
Target sequence (P10636 561-689 P618L limits assumed): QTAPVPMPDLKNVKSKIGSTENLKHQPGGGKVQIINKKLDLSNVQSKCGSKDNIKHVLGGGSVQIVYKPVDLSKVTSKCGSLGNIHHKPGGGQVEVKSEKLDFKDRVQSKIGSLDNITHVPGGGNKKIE
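Human K18 P301L fragment (15 uM unlabeled plus 0.24 uM Alexa 594-labeled) in 100 mM sodium acetate pH 7 with compound, aggregation induced by 20 uM heparin for 6 hr at 37 C. ThT (30 uM) added for 1 hr, then Alexa 594 FP read.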
Tau fluor cs = counter-screen for tau fibril formation inhibitors. tau K18 P301L Alexa594 fluorescence, heparin fibrillization. 0.93% of 280,000 active. Potency, µM (titrated, usually from 57.7 µM), for the others: top-dose activity change, negative = decrease. AID 1463; further: potency means the concentration at half of the fitted maximal effect; nearly all actives have a fitted effect of over 55% in size
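Human tau K18 P301L (15 uM unlabeled, 0.24 uM Alexa 594-labeled) in 100 mM sodium acetate pH 7 with 20 uM heparin, 6 hr at 37 C. ThT 30 uM added, 1 hr ambient; Alexa 594 FP and total fluorescence read at 555/632 nm.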
PNC assembly inh = blocks assembly of the perinucleolar compartment | activity change (PNC), negative = inhibition, % at 10 µM | PC3M PTB-GFP, PNC prevalence imaging, 16 h; stronger effect = lower value | 3.1% of 140,000 active | AID 2417;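 active means readout at or below -70, meaning at least 70% loss of cells showing the perinucleolar compartment, a nuclear body marking cancer cells; inconclusive means readout between -30 and a set limit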;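 further: plate controls were DMSO wells for no effect and camptothecin positive control wells for full effect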
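Read-out is percentage of cells bearing a perinucleolar compartment, from automated 20x imaging of fixed, Hoechst-stained PC3M PTB-GFP cells. Cells were seeded 4 h, then exposed 16 h to compound (23 nl of library stock) in duplicate plates.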
NPSR antag = neuropeptide S receptor (human) antagonism, cAMP | Q6W5P4 | CHO-NPSR cells, cAMP TR-FRET, antagonist mode | Potency, µM (doses to about 38.3 µM), for the others: at the top dose activity change, negative = inhibition, usual class: inhibitors | 1% of 220,000 active; further: potency means the concentration at half of the fitted maximal effect; nearly all actives have a fitted effect of over 50% in size
Target sequence (Q6W5P4 whole entry, looked up): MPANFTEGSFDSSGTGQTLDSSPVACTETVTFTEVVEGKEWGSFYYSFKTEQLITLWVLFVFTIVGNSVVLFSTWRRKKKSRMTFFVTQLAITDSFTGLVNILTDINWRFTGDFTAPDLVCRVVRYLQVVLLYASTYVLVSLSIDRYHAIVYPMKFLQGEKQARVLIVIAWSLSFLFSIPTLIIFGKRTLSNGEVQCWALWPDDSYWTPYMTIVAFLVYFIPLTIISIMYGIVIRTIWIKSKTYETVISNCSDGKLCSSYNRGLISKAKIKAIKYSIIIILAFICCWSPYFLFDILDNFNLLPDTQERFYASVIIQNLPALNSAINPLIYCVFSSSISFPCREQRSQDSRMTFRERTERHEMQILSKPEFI
JMJD2E inh = JMJD2E (human) inhibition; Potency, µM (series often up to 57.1 µM), without a hit: at the highest dose activity change, negative = inhibition, actives largely listed as inhibitors; JMJD2E catalytic domain, FDH-coupled NADH fluorescence (FDH is formaldehyde dehydrogenase); B2RXH2; AID 2147; 1.6% of 230,000 active; active means well fitted inhibition curve with a large enough effect, not every such curve was filed as active; inconclusive means small, poorly fitted or top-dose-only effect, or another doubt; inactive means no such curve, though single readings can be large or run the other way;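 further: potency means the concentration at half of the fitted maximal effect; 0% = wells with enzyme and -100% = buffer wells without enzyme; nearly all actives have a fitted effect of over 50% in size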
Tau ThT inhib = blocks human tau fibril formation measured by thioflavin T. P10636. 2.1% of 270,000 active. recombinant tau K18 P301L (four-repeat tau fragment), heparin-induced fibrillization, ThT fluorescence. Potency, µM (doses to about 57.4 µM), for the others: at the highest dose activity, negative = inhibition, actives largely listed as inhibitors; further: potency means the concentration at half of the fitted maximal effect; nearly all actives have a fitted effect of over 55% in size
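Tau K18 P301L fragment (15 uM unlabeled plus 0.24 uM Alexa 594-labeled) in 100 mM sodium acetate pH 7 with compound, fibrillization induced by 20 uM heparin for 6 hr at 37 C. Thioflavin T (30 uM) added, fluorescence read after 1 hr (ex 450, em 510 nm).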
An asterisk follows results filed as active; i = inactive; ? = inconclusive; · = no result shown; [ ] = another dose, or the depositor's remark. Hits are enriched below; roughly 5.1% of the tested compounds scored in any of these assays. Unless noted, the call rests on the fitted dose curve; in most records, active means well fitted curve in the direction sought with a large enough effect; inconclusive means small, poorly fitted or top-dose-only effect, or another doubt; inactive means no such curve, though single readings can be large; an effect the other way counts as inactive or inconclusive. Unless noted, on the % scale 0 is the no-effect control and ±100 the full control effect.

SMILES	Tau fibril FP	Tau fluor cs	PNC assembly inh	NPSR antag	JMJD2E inh	Tau ThT inhib
O=C1CC(Nc2ccc(N3CCOCC3)cc2)C(=O)N1Cc1ccccc1 (centres undefined)	11%	-24%	-119*	-5%	?	?
Cc1ccc(S(=O)(=O)Nc2cccc3ncccc23)s1	2%	-30%	?	2µM*	6%	-16%
CC(C)c1ccc(NC(=O)c2cnc3sc(N4CCCC4)nn3c2=O)cc1	-2%	-1%	·	·	·	-4%
Cc1ccc(CNC(=O)Cn2ccn(-c3ccc(F)cc3)c(=O)c2=O)cc1	?	5%	·	·	·	7%
Cc1nn(-c2ccc(N3CCCC3)nn2)c(C)c1CCC(=O)N1CCN(c2ccc(F)cc2)CC1	6%	10%	·	·	·	?
COc1ccc(-n2nnnc2C2CCN(S(=O)(=O)c3ccc(NC(C)=O)cc3)CC2)cc1	?	-23%	·	·	·	11%
O=C1C2CCCN2C(c2ccc(F)cc2)N1c1ccc(Cl)cc1 (centres undefined)	7%	-9%	-98*	-5%[46.1 µM]	14%	-12%
COc1cc(-c2nnc(SCCOc3ccc(Cl)cc3C)o2)cc(OC)c1OC	?	?	·	·	·	4%
CCNC(=O)C1CCCN(c2nn3cc(-c4ccc(C)cc4)nc3s2)C1 (centres undefined)	1%	-24%	·	·	·	?
COc1ccc(/C=C2\SC(=N)N(c3nccs3)C2=O)cc1OC	9%	-11%	-11	-26%	-6%	10µM*
CCC1CCCCN1C(=O)CSc1nnc(-c2ccc3c(c2)OCCO3)o1 (centres undefined)	2%	-7%	-107*	-4%[46.1 µM]	9%	-4%
N#Cc1cc2c(OCC(O)CN3CCN(C(c4ccccc4)c4ccccc4)CC3)cccc2[nH]1 (centres undefined)	28µM*	?	·	·	·	-12%
Cc1oc(=O)c(NC(=O)c2ccccc2)cc1C(=O)c1ccccc1	?	-14%	25	?	-7%	25µM*
Cc1sc2ncnc(OCC(=O)Nc3ccc4c(c3)OCCO4)c2c1C	-1%	-24%	-29	-2%[46.1 µM]	9%	-16%
CN(C)C(=O)N1CCCC(C(=O)NCc2ccccc2)C1 (centres undefined)	-5%	5%	-91*	3%[46.1 µM]	4%	-1%
COc1cc(CNc2ccc(O)cc2)cc(Br)c1OCc1ccccc1	?	13µM*[quencher]	·	47%	?	25µM*
CCOC(=O)C(C)Sc1nnc2n1C(C)(C)Cc1ccccc1-2 (centres undefined)	-2%	0%	-100*	0%[46.1 µM]	1%	6%
COc1ccc(NC(=O)c2cc(C(C)=O)n3ccccc23)cc1	-3%	5%	·	·	·	6%
O=C(CSc1n[nH]c(=O)[nH]c1=O)N/N=C/c1ccccc1O	-15%	0%	-16	3%	14µM*	-1%
CCOC(=O)C1=C(C)NC(SCC(=O)O)=C(C#N)C1c1ccco1 (centres undefined)	-11%	-5%	-13	-4%[46.1 µM]	?	-10%
CCC(CC)NC(=O)CON=C1c2ccccc2-c2ccccc21	7%	0%	-81*	2%	?	5%
COC(=O)c1c(NC(=O)c2cccnc2)sc(C(=O)N(C)C)c1C	-3%	5%	-13	13%	-12%	-4%
CCOc1ccccc1CNc1ccc(O)cc1	8.9µM*	?	·	-4%	-14%	7.1µM*
Cc1nc2c(c(C)c1CCC(=O)NCc1ccccc1)c(=O)n(C)c(=O)n2C	3%	-4%	·	·	·	1%
CC(C)OC(=O)CSc1nc2cccnc2n1C1CCCCC1	6%	4%	-15	-13%[46.1 µM]	3%	4%
SMILES	Tau fibril FP	Tau fluor cs	PNC assembly inh	NPSR antag	JMJD2E inh	Tau ThT inhib
Cc1ccc(C)c(NC(=S)NNC(=O)c2csc3c2CCC(C)C3)c1 (centres undefined)	-4%	-20%	-113*	-8%[46.1 µM]	-5%	-17%
CN(C)c1ccc(C(CNS(=O)(=O)c2ccc3ccccc3c2)c2c[nH]c3ccccc23)cc1 (centres undefined)	7%	8.9µM*[quencher]	?	-27%	-21%	-7%
CCc1ccc(OCC2c3cc(OC)c(OC)cc3CCN2C(=O)Cc2ccc(OC)c(OC)c2)cc1 (centres undefined)	-8%	-11%	·	·	·	-13%
Cc1cc(=O)[nH]c(N/N=C/c2cn(CCC#N)nc2-c2ccccc2)n1	0%	1%	·	13%	-10%	-5%
CCOC(=O)c1cnc(SCc2nc(N)nc(Nc3ccccc3)n2)nc1N	-9%	-16%	-123*	-9%[46.1 µM]	-6%	-7%
O=C(Cn1c(O)c(/C=C2\C=Nc3ccccc32)sc1=O)N1CCOCC1	-12%	-12%	·	-24%	5%	1%
CC1CCN(c2oc(-c3cccc4ccccc34)nc2C#N)CC1	-15%	-5%	-100*	-11%[46.1 µM]	?	0%
CCCSc1nc(O)c(C(c2ccc(OC)c(O)c2)c2c(O)nc(SCCC)n(C)c2=O)c(=O)n1C	?	-16%	-23	-49%	-14%	4µM*
COc1cc(OC)c(NC(=O)N2CCc3c([nH]c4ccccc34)C2c2ccccc2F)cc1Cl (centres undefined)	1%	?	·	·	·	1%
Oc1ccc(N=C/C=C/c2cccc(Br)c2)cc1-c1nc2ccccc2s1	-15%	?	-19	1%	25µM*	6.3µM*
Cc1ccc(C)c(CN2C(=O)c3ccccc3S(=O)c3ccc(C(=O)NCCC4=CCCCC4)cc32)c1 (centres undefined)	?	-30%	·	·	·	-19%
C[n+]1nc(Nc2cccc3ccccc23)sc1-c1ccc(C(=O)O)cc1	-4%	-17%	·	-15%	8.9µM*	?
Cc1cc(C)c(C)c(OCC(=O)NCC2CCCO2)c1 (centres undefined)	-9%	-2%	-90*	-7%[46.1 µM]	0%	-7%
Cc1ccc(C(=O)/C=C/Nc2cccc([N+](=O)[O-])c2)o1	1%	?	-12	-9%	-7%	14µM*
Cc1ccc(S(=O)(=O)Cn2nnnc2C(CC(C)C)N2CCN(c3ccc(F)cc3)CC2)cc1 (centres undefined)	8%	-14%	-115*	1%[46.1 µM]	-1%	1%
O=C(NCc1cccnc1)/C(=C/c1ccc(-c2cccc(Cl)c2)o1)S(=O)(=O)c1ccccc1	8%	13%	18	5µM*	i	?
O=C(O)c1cccc(N2C(=O)c3cccc4c(Cl)ccc(c34)C2=O)c1	4%	1%	·	-38%	?	-8%
CCSC1=NC2(CCN(C(=O)NC3CCCCC3)CC2)N=C1c1ccc(Cl)cc1	-1%	-1%	·	·	·	-4%
COc1cc2c3nnc(-c4ccccc4)c-3cn(Cc3ccccc3F)c2cc1OC	3%	-4%	·	10µM*	3.5µM*	2%
Cc1cc2nc3c(=O)n(CCc4ccccc4)c(=O)[nH]c3nc2cc1N	?	8.9µM*[quencher]	·	-29%	32µM*	·
COc1ccc(N2CCN(C(=O)CSc3c4c(nc5ccc(Cl)cc35)CCCC4)CC2)cc1	-5%	?	·	·	·	14µM*
Fc1cccc(NC(=S)NNc2c3ccccc3nc3ccccc23)c1	-17%	11µM*[quencher]	·	-31%	?	7.9µM*

Screening data deposited in PubChem BioAssay by National Center for Advancing Translational Sciences (NCATS).
